Laboratory results taken from PubChem BioAssay (NCI).
Where “and” joins values, the source holds several entries; their conditions need not be identical. Equal entries are not always repeated. About 79,000 compounds went through this panel and 15% of them were active in at least one assay; those are over-represented in the sample as a whole. Unmarked numbers belong to inactive results. Calls of active or inactive are those of the source. Rule as the data show it: active = growth inhibition above about 70%; inactive = the rest.

How the values were obtained:
[1] = NCI Yeast Anticancer Drug Screen. Data for the rad50 strain (AID 155);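 also: 0% = growth of vehicle-only cultures of the same strain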; settings: S. cerevisiae rad50 strain growth inhibition, stronger effect = higher value; at 50.0 µM unless noted
How it was run: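 Compounds were tested on a yeast strain with an engineered DNA damage repair alteration; the reported value is growth inhibition normalised to vehicle treatment.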

[2] = NCI Yeast Anticancer Drug Screen. Data for the mec2-1 strain (AID 157); settings: S. cerevisiae mec2-1 strain, stronger effect = higher value; at 50.0 µM unless noted
How it was run: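 Each compound was tested on mec2-1 yeast, a strain altered in DNA damage repair or cell cycle control. Growth inhibition is reported relative to vehicle.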

[3] = NCI Yeast Anticancer Drug Screen. Data for the sgs1 mgt1 strain (AID 161);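 also: 0% = growth of cultures given vehicle only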; settings: S. cerevisiae sgs1 mgt1 strain, stronger effect = higher value; at 50.0 µM unless noted
How it was run: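 Inhibition of yeast growth, normalised to vehicle-treated controls, is reported for a strain bearing genetic alterations in DNA damage repair.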

[4] = NCI Yeast Anticancer Drug Screen. Data for the cln2 rad14 strain (AID 165);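 also: 0% = growth equal to vehicle treated cultures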; settings: S. cerevisiae cln2 rad14 strain, stronger effect = higher value; at 50.0 µM unless noted
How it was run: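 Test compounds were added to cln2 rad14 yeast cultures; inhibition of growth was then determined by comparison with vehicle treatment.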

[5] = NCI Yeast Anticancer Drug Screen. Data for the bub3 strain (AID 167); settings: S. cerevisiae bub3 mutant strain, stronger effect = higher value; at 50.0 µM unless noted
How it was run: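 Growth of a checkpoint-deficient yeast mutant is measured after compound exposure. Values represent inhibition relative to vehicle.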

[6] = NCI Yeast Anticancer Drug Screen. Data for the mlh1 rad18 strain (AID 175); settings: S. cerevisiae mlh1 rad18 strain growth inhibition, stronger effect = higher value; at 50.0 µM unless noted
How it was run: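 Inhibition values reflect reduced growth of mutant yeast versus vehicle-treated controls following compound exposure; the mutations affect DNA damage repair.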

Compound | growth inhibition [1] | growth inhibition [2] | growth inhibition [3] | growth inhibition [4] | growth inhibition [5] | growth inhibition [6]
CSc1nc(N)c2cnn(Cc3ccccc3)c2n1 | 28.4% | 12.5% | 34% | 8.95% | 31.4% | 31.4%
CCn1c(CCCc2nc3c([nH]2)c(=O)n(C)c(=O)n3C)nc2c1c(=O)n(C)c(=O)n2C | 6.65% | -38.8% | -45.1% | 33.2% | -40.7% | -15.3%
CC(C)N=C(N)N=C(N)N | 30.9% | 13.5% | 3.85% | 3.9% | 30.2% | -3.2%
COC(=O)c1ccc(COC(=O)N2C=CCC2C(=O)O)cc1 (stereo not given) | 20.2% | -19.6% | 13.4% | 11.7% | 4% | 1.15%
CCOc1c(N=Nc2ccc(Cl)cc2Cl)c(C)nn1C(=S)SC | 41.4% | 16.1% | 25.9% | 15.5% | -0.45% | 19.6%
CC(=O)Oc1cc(OC(C)=O)c2c(OC(C)=O)c3c(OC(C)=O)cc(C)cc3cc2c1 | 40.5% | 19.8% | 39.5% | 31.6% | 9.3% | 20.1%
CC1(C)COC(=S)N1 | -3% and -28.6% | 6.85% and -21.8% | 0.5% and -14.8% | 11.4% and -25.3% | 9.55% and -26.9% | 19.1% and -27.2%
C/C(=C\c1ccc(N(C)C)cc1)c1ccncc1 | 63.3% | 38.9% | 68.5% | 34.8% | 86.7% (active) | 48.2%
CC(C)=NNC(=O)c1ccc(N)cc1 | 36.1% | 15% | 14.4% | 15.8% | 22.1% | 15.3%
CN(C=O)c1c(F)cc(N=Nc2ccccc2)cc1F | 2.8% | 1.15% | 6.65% | -16.1% | 2.25% | 9.7%
O=C(NCCCl)NC1C(O)OC(CO)C(O)C1O (stereo not given) | 93.2% (active) | 96% (active) | 93.8% (active) | 76.5% (active) | 96.8% (active) | 96.7% (active)
C=CCNC(=S)NNc1nc(C)cc(=O)[nH]1 | 30.1% | -27.9% | 11.7% | 5.55% | 5.95% | 4.3%
CC(=O)c1cccc(NC(=O)Nc2ccc(F)c([N+](=O)[O-])c2)c1 | 7.3% | 22.9% | 21.9% | 3.25% | 36.5% | 2.75%
O=C(Cn1c(=O)ccn(C2OC(CO)C(O)C2F)c1=O)c1ccc(F)cc1 (stereo not given) | -2.5% | 0.3% | -30.9% | -48.8% | 0.6% | 3.1%
O=C(CCl)Nc1cc2ccccc2oc1=O | 21% | 42.4% | 20.6% | 41% | 5.45% | -1.85%
CCOC(=O)CN(c1ccccc1)c1nc(=[N+](C)C)ss1 | 7.05% | 0.65% | 6.8% | 2.55% | 1.35% | 22.9%
Cc1ccc2c(-c3cccc4ccccc34)c3ccccc3cc2c1 | 5.45% | 9.65% | -12% | -8.4% | 8.95% | -7.75%
C=C1C=C2CCC3C(CCC4(C)C(C(C)CCCC(C)C)CCC34)C2(C)CC1 (stereo not given) | 82.5% (active) | 57.6% | 84.9% (active) | 60.6% | 28.2% | 74.2% (active)
O=C(C(=C(I)I)c1ccccc1)c1ccccc1 | 7.7% | -7.95% | 25.1% | -13.7% | 13.6% | -75.4%
CCOC=Nc1ccc(-n2cnc3c(Cl)ncnc32)cc1C | 1.1% | -4.45% | -16.6% | -6.2% | -1% | -17.2%
